MsrA act – bovine methionine sulfoxide reductase A activation; 360,000 tested, 0.3% active; purified bovine MsrA, absorbance read-out; activation, % at 10.6 µM; in the data active = activation above about 7.5%;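 note: 0% = vehicle and 100% = reference activator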
MsrA inh – bovine MsrA inhibition; inhibition, % at 15.5 µM; purified bovine MsrA, absorbance read-out; 360,000 tested, 0.75% active;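 note: 0% = vehicle wells with enzyme and 100% = reference inhibitor wells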
p-CIP stab down – compounds decreasing mouse p/CIP protein stability; Q05BA5; F442A p/CIP-EGFP cells, EGFP fluorescence, 16 h; decrease of EGFP signal, % at 10 µM; 290,000 tested, 0.01% active; AID 1984;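 active = EGFP signal decrease of at least 30% at 10 µM or well 3 SD below plate mean, unless failing retest; inactive = the rest, including hits failing retest or dose response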
14-3-3 Bad inh – disrupts binding of bovine 14-3-3 zeta to phospho-Bad peptide; P63103; TR-FRET 14-3-3zeta/Dy647-pBad peptide displacement, 1 h; inhibition, % at 21.7 µM; 220,000 tested, 0.71% active;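 active = inhibition above about 70%, limit read from the data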;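 note: 0% = full 14-3-3 plus peptide FRET controls and 100% = background without 14-3-3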
MsrA conf – confirmation of bovine MsrA inhibitors. shares compounds with MsrA inh. purified bovine MsrA, absorbance read-out. 2,300 tested, 41% active. inhibition, % at 15.5 µM;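 note: coupled to thioredoxin reductase with NADPH and selenocystamine and DMSO as substrate; 0% = vehicle only and 100% = full effect of reference inhibitor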
Numbers without * were called inactive; . = no result given. Hits are enriched below; roughly 1.4% of the tested compounds scored in any of these assays. Cut-off read from the data, not from the text of the source, unless noted: active = inhibition above about 4.5%; inactive = the rest.

SMILES | MsrA act | MsrA inh | p-CIP stab down | 14-3-3 Bad inh | MsrA conf
S=c1[nH]nc(-c2ccc(Cl)cc2)n1/N=C/C=C/c1ccco1 | -1 | 2 | 0 | -10 | .
O=c1oc(CCCO)cc2ccc(/C=C/c3cccc([N+](=O)[O-])c3)cc12 | -4 | 2 | . | . | .
C[C@@H]1CNC(=O)c2c(C(=O)N(C)Cc3ccccc3)ncn21 | . | 1 | . | . | .
O=C(O)c1ccc(N/N=C2/CCCc3ccccc32)cc1 | -11 | 5.8* | 14 | -2 | 7.0*
COc1ccc(OC)c(S(=O)(=O)NCC2CCN(C(=O)C(=O)c3cccs3)CC2)c1 | . | 1 | . | . | .
COc1ccccc1C(=O)N1CCN(C(=O)[C@@H](Cc2ccccc2)NC(=O)[C@H]2O[C@@H](n3cnc(C(N)=O)n3)[C@H](O)[C@@H]2O)CC1 | . | 1 | . | . | .
CC1Cc2ccccc2N1C(=O)CSCC(=O)O (stereo not drawn) | -2 | 1 | 4 | -2 | .
COc1ccc(/C=N/NC(=O)c2ccc(CSc3nncn3C)cc2)cc1OC | -6 | 4.8* | -7 | -11 | 4
O=C1C(=O)N(CCCn2ccnc2)C(c2ccc(Cl)cc2)/C1=C(\O)c1ccc2c(c1)OCCO2 (stereo not drawn) | -5 | 9.1* | -3 | . | 1
CC(=O)Nc1ccc(NC(=O)/C=C/c2ccc3c(c2)OCO3)cc1 | -5 | 5.5* | 2 | -6 | 4
CN(C)c1ccc(/C=C(\NC(=O)c2ccccc2)C(=O)N/N=C/c2ccc(C(=O)O)cc2)cc1 | -4 | 5.7* | 7 | . | 5.4*
O=c1cc(-c2ccc(O)cc2)oc2ccc(O)cc12 | -2 | 5.5* | 16 | -4 | 2
CCOc1ccc(S(=O)(=O)N2CCCC(C(=O)NC3CCCC3)C2)cc1 (stereo not drawn) | -3 | 0 | 3 | . | .
Cc1cc(=O)[nH]c(N/N=C/C=C/c2ccccc2)n1 | -8 | 11* | 12 | -3 | 4
O=C(CCN1C(=O)S/C(=C\c2ccccc2)C1=O)N1CCOCC1 | 3 | 5.7* | . | . | 3
COc1cc(/C=N/Nc2nncn2N)ccc1OCc1c(C)no[n+]1[O-] | 6 | 1 | 12 | -4 | .
c1ccc2c(c1)nc(N1CCOCC1)c1nnnn12 | -3 | 7.5* | -3 | 0 | 14*
O=C(N/N=C\C=C\c1ccc2c(c1)OCO2)C1COc2ccccc2O1 (stereo not drawn) | -11 | 4.8* | 7 | -1 | 3
Nc1ccc2nc(-c3ccccc3)[nH]c2c1 | -3 | 3 | 10 | 56 | .
S=c1[nH]nc(-c2ccccc2)n1/N=C/C=C/c1ccco1 | 2 | 5.7* | -13 | -8 | 6.2*
O=C(CSc1nn(-c2ccccc2)c(=S)s1)Nn1cnnc1 | -14 | 2 | -5 | 1 | .
O=C(CN1CCN(Cc2ccccc2)CC1)N/N=C/C=C/c1ccco1 | -9 | 5.8* | 12 | -5 | 4
Cc1nc(Cl)c2c(n1)NC(=O)CO2 | 1 | -1 | 10 | 1 | .
O=C(OCc1ccccc1)N1CCC2CC1c1c(Cl)cccc12 (stereo not drawn) | 0 | 5.6* | . | . | 0
CC1(C)CC(=O)C2=C(C1)Nc1ccccc1NC2c1cccnc1 (stereo not drawn) | -13 | 5.4* | 3 | 0 | 4
SMILES | MsrA act | MsrA inh | p-CIP stab down | 14-3-3 Bad inh | MsrA conf
Cn1cc(/C=C(\NC(=O)c2ccccc2)C(=O)NCCCN2CCOCC2)c2ccccc21 | -6 | 6.8* | 3 | . | 5.3*
CC(C)[C@H](N[C@@H](C)c1ccccc1)c1c(O)ccc2ccccc12 | -1 | 0 | -2 | . | .
O=C(c1cnc2sccn2c1=O)N(Cc1ccccc1)c1ccccn1 | -4 | 5.0* | -9 | 2 | 3
CCOc1cc(/C=N/NC(=O)C(=O)NCc2cccnc2)ccc1O | -8 | 5.7* | 4 | -9 | 4
COc1ccc(/C(O)=C2/C(=O)C(=O)N(CCCN3CCOCC3)C2c2ccc(Cl)cc2)cc1 (stereo not drawn) | -3 | 6.8* | . | . | 2
CN(C)c1ccc(/C=N/NC(=O)CCc2c[nH]c3ccccc23)cc1 | -2 | 5.5* | 3 | -5 | 3
COc1ccc(Nc2ncnc3c2oc2ccccc23)cc1 | -1 | 2 | 10 | 67 | .
CN(C)c1ccc(/C=N/NC(=O)c2ccccc2)cc1 | -6 | 4.7* | -10 | -15 | 4
O=C(CCN1C(=O)S/C(=C\c2ccc(F)cc2)C1=O)Nc1ccc(C(=O)O)c(O)c1 | -14 | 4 | -16 | . | .
Cc1c(C#N)c(N=CN(C)C)c(C(=O)c2ccccc2)n1-c1ccc(Br)cc1 | -9 | 5.3* | -14 | -2 | 7.3*
O=C(N/N=C/c1ccc[nH]1)c1cc(-c2cccs2)nc2ccccc12 | -2 | 4.9* | -18 | -11 | 4
Nc1ccc(C(=O)C(=O)c2ccc(N)cc2)cc1 | -6 | 7.5* | 7 | 46 | 6.8*
O=C(O)c1ccc(N2C(=O)c3cccc4c(C(=O)O)ccc(c34)C2=O)cc1 | -4 | 5.5* | -8 | 42 | 2
COc1ccc(/C=C(\NC(=O)c2ccccc2)C(=O)N/N=C/c2ccncc2)cc1 | -5 | 5.0* | 0 | 5 | 6.0*
Cc1ccc(N2CC3=C(C2=O)C(c2ccccc2)NC(=O)N3C)cc1 (stereo not drawn) | -4 | 0 | -2 | 0 | .
CCCCCCCCN1C(=O)[C@@H](CC(=O)NCCc2ccccc2OC)C[C@@]2(C(=O)OC)C1=C[C@H](C1CCCC1)O[C@@H]2C | . | 0 | . | . | .
O=C1CC2(CCN(C(=O)c3ccccc3Cl)CC2)Oc2ccccc21 | 0 | -2 | . | . | .
C=CCn1c(SCC(=O)Nc2ccc(-c3nc4ccc(C)cc4s3)cc2)nnc1-c1ccncc1 | -8 | 0 | -7 | 32 | .
C[C@]12Cc3ccccc3C1CC1=N[C@@H](c3ccc(C(F)(F)F)cc3)O[C@@]13C[C@@H]2C(=O)N3C1CCN(Cc2ccccc2)CC1 (stereo partly drawn) | . | -1 | . | . | .
CCn1c(SCC(=O)N2CCc3ccccc32)nnc1-c1c[nH]c2ccccc12 | 0 | 1 | 5 | -13 | .
COCCN(Cc1ccc(C)cc1)C(=O)[C@@H](Cc1ccccc1)NC(=O)[C@H]1O[C@@H](n2ccc(=O)[nH]c2=O)[C@H](O)[C@@H]1O | . | 0 | . | . | .
CCCCc1n[nH]c2c1/C(=N/OCC)CC(C)(C)C2 | -2 | 19* | -13 | 4 | 13*
COc1cc2c(cc1OC)C(c1ccccc1)N(C(=O)CCl)CC2 (stereo not drawn) | -1 | 3 | 6 | -4 | .
N#C/C(=C\c1ccco1)C(=O)Nc1ccc(S(N)(=O)=O)cc1 | -13 | 4 | 7 | -5 | .
CN(C)c1ccc(/C=N/NC(=O)CCCCCNC(=O)c2ccccc2)cc1 | -7 | 4.8* | -12 | -3 | 3
SMILES | MsrA act | MsrA inh | p-CIP stab down | 14-3-3 Bad inh | MsrA conf
COc1ccc(C(=O)CC2(O)C(=O)N(CN3CCOCC3)c3ccc(Br)cc32)cc1 (stereo not drawn) | . | 0 | . | . | .
COc1ccc(C2=NS(=O)(=O)N(C)C(C(=O)N3CCN(C)CC3)=C2)cc1 | -4 | 5.9* | 5 | . | 3
CCCN(CC(=O)Nc1ccccc1C)C(=O)Cc1n[nH]c(=O)c2ccccc12 | -1 | 0 | . | . | .
O=C1N=C(N2C=CC(=C3C=CNC=C3)C=C2)/C(=C/N=NC(=O)c2ccccc2O)S1 | -5 | 5.8* | -13 | . | 6.6*
CCCNC(=O)c1c(N)n(-c2cccc(OC)c2)c2nc3ccccc3nc12 | 1 | 0 | -15 | -8 | .
O=C(O)COc1ccccc1C=NNC(=O)c1ccc(NS(=O)(=O)c2cccs2)cc1 | -5 | 5.9* | . | . | 4
CCCCS(=O)(=O)N1CCCc2nc(-c3ccc(OC)cc3)ccc21 | . | 0 | . | . | .

High-throughput results deposited in PubChem BioAssay by several laboratories.
